M1 antagonist: antagonists of rat M1 muscarinic receptor; P08482; CHO-M1 cells, Fluo-4 calcium, ACh EC80 antagonist mode; active compounds read low; B-score at 10 µM; 3.4% of 64,000 active; AID 628;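 active = calcium fluorescence response, raw or row-and-column corrected B-score, differing from the plate sample mean either way at a set confidence level, mostly lower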
FXIIa mix inh: inhibitors of human coagulation factor XIIa, pooled mixtures; purified FXIIa, fluorogenic substrate; inhibition, % at 5 µM; 0.2% of 62,000 active; AID 684
D1 allo mod: allosteric modulators of human D1 dopamine receptor. P21728. HEK293 D1, CRE-luciferase, dopamine EC30 potentiation; actives deviate in either direction. B-score at 10 µM. 5.9% of 58,000 active;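 active = luminescence count or its row- and column-corrected plate score outside the 99.7% band of the plate's sample wells, on either side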
M1 agonist: activates the M1 muscarinic receptor | B-score at 10 µM | CHO-M1 cells, Fluo-4 calcium fluorescence, agonist mode; active compounds read high | 3% of 64,000 active | AID 626;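 active = fluorescence rise, raw or as B-score row- and column-corrected plate score, outside the 99.7% band of its plate's samples, either direction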
FXIa mix inh: blocks human factor XIa in pooled compound mixtures; AID 680; 0.19% of 62,000 active; purified FXIa, fluorogenic substrate; P03951; inhibition, % at 5 µM;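 note: each value is inhibition by a whole ten-compound pool holding the compound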
DAT uptake mod: modulates human dopamine transporter uptake under cocaine; LLC-PK1 hDAT cells, [14C]-dopamine uptake with cocaine IC80; actives deviate in either direction; B-score at 10 µM; Q01959; 1.3% of 110,000 active;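 active = Z score or B-score, a plate-position-corrected score, falls beyond the plate's 99.7% confidence bounds, in either direction; inactive = both scores lie inside the 99.7% bounds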
Target sequence (Q01959 whole entry, looked up): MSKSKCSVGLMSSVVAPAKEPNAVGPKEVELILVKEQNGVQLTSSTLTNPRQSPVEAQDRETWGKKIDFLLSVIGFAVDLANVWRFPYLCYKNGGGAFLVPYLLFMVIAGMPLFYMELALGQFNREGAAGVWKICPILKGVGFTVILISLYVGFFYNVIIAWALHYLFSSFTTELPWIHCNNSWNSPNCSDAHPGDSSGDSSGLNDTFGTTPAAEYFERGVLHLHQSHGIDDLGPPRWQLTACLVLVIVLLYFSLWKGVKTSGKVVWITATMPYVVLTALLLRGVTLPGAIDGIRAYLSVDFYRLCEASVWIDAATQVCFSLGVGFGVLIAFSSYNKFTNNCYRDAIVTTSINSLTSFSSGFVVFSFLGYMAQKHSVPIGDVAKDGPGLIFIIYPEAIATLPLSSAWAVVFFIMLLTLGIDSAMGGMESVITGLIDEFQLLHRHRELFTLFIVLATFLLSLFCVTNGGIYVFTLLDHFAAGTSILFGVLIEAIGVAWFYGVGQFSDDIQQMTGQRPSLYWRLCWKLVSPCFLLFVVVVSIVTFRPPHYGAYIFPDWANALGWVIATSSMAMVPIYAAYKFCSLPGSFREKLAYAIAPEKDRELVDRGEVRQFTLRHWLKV
A number is an active result. Hits are enriched below; roughly 7.4% of the tested compounds scored in any of these assays. Cut-off read from the data, not from the text of the source, unless noted: active = inhibition above about 20% (passing the limit was not always enough); inactive = the rest.

Screening CC1CCCN(Cc2c(O)ccc3c(=O)c(-c4nc5ccccc5s4)c(N)oc23)C1 (stereo not given) returned DAT uptake mod 2.5.
Screening O=c1c2c([nH]c3ccc(Br)cc13)CCCC2 returned M1 antagonist inactive, FXIIa mix inh inactive, D1 allo mod inactive, M1 agonist inactive, FXIa mix inh inactive and DAT uptake mod inactive.
`c1ccc(Sc2nc(N3CCCCC3)nc(N3CCCCC3)n2)nc1` gave M1 antagonist 2.1, FXIIa mix inh inactive, D1 allo mod inactive, M1 agonist inactive, FXIa mix inh inactive and DAT uptake mod inactive.
O=C(CNC(=O)c1cccs1)NCCN1CCN(c2ccccc2F)CC1 was read as M1 antagonist inactive, FXIIa mix inh inactive, D1 allo mod -3.6, M1 agonist inactive, FXIa mix inh 21 and DAT uptake mod inactive.
`CCOc1ccc(NC(=O)CN2C(=O)C3CC=CCC3C2=O)cc1` (stereo not given) gave M1 antagonist inactive, FXIIa mix inh inactive, D1 allo mod inactive, M1 agonist inactive, FXIa mix inh inactive and DAT uptake mod inactive.
`Cn1c(=O)[nH]c(=O)c2[nH]c(CN3CCN(Cc4ccccc4)CC3)nc21` gave M1 antagonist inactive, FXIIa mix inh inactive, D1 allo mod -4.3, M1 agonist inactive, FXIa mix inh inactive and DAT uptake mod inactive.
CN(C(=O)COc1ccc(Cl)cc1Cl)c1nnc(C23CC4CC(CC(C4)C2)C3)s1 was read as DAT uptake mod inactive.
For COc1ccc(CCN2C(=O)C(O)=C(C(=O)c3ccco3)C2c2cccs2)cc1OC (stereo not given) the results were M1 antagonist inactive, FXIIa mix inh inactive, D1 allo mod inactive, M1 agonist inactive, FXIa mix inh inactive and DAT uptake mod -3.3.
CC(C)OC(=O)CCc1nc2ccccc2[nH]c1=O was read as M1 antagonist inactive, FXIIa mix inh inactive, D1 allo mod inactive, M1 agonist inactive, FXIa mix inh inactive and DAT uptake mod 2.1.
Screening CCc1ccc2nc(N3CCN(C)CC3)c(C#N)cc2c1 returned M1 antagonist inactive, FXIIa mix inh inactive, D1 allo mod -4.9, M1 agonist inactive, FXIa mix inh inactive and DAT uptake mod inactive.
Screening CN(C)C(CNS(=O)(=O)c1ccc(Br)cc1)c1cccnc1 (stereo not given) returned M1 antagonist inactive, FXIIa mix inh inactive, M1 agonist inactive, FXIa mix inh inactive and DAT uptake mod -8.89.
Cn1cc(-c2nc3ccccc3[nH]2)c2ccccc21 was read as M1 antagonist inactive, FXIIa mix inh inactive, D1 allo mod -4.1, M1 agonist inactive, FXIa mix inh inactive and DAT uptake mod inactive.
COC(=O)C(Cc1ccc(OC(=O)c2ccccc2C)cc1)N1Cc2ccccc2C1=O (stereo not given) was read as DAT uptake mod 3.3.
Screening O=C(Nc1ncccc1Cl)c1cccc(F)c1 returned M1 antagonist inactive, FXIIa mix inh inactive, M1 agonist inactive, FXIa mix inh inactive and DAT uptake mod inactive.
Screening Cc1cccc(NC(=O)CSc2nnc(CSc3nc(C)cc(C)n3)n2Cc2ccco2)c1 returned M1 antagonist inactive, FXIIa mix inh inactive, D1 allo mod inactive, M1 agonist inactive, FXIa mix inh inactive and DAT uptake mod 2.8.
Screening CCOC(=O)C1CCN(c2nc3cc(OC)ccc3cc2C#N)CC1 returned M1 antagonist inactive, FXIIa mix inh inactive, D1 allo mod inactive, M1 agonist inactive, FXIa mix inh inactive and DAT uptake mod inactive.
Screening COc1ccc(OC)c(S(=O)(=O)n2ccnc2C)c1 returned DAT uptake mod inactive.
For Cc1cccc(Nc2nc3c(c(=O)n(C)c(=O)n3C)n2CC(O)CO)c1 (stereo not given) the results were M1 antagonist inactive, FXIIa mix inh inactive, D1 allo mod inactive, M1 agonist inactive, FXIa mix inh inactive and DAT uptake mod inactive.
Screening Cc1ccc(C(C)C)c(OCC(O)CN2CC(C)OC(C)C2)c1 (stereo not given) returned M1 antagonist inactive, D1 allo mod -3.5, M1 agonist inactive and DAT uptake mod inactive.
Cc1nn(Cc2ccc(F)cc2)c(C)c1NC(=O)c1cnn2c1NC(c1ccccc1)CC2C(F)(F)F (stereo not given) was read as DAT uptake mod inactive.
COc1cc2c(cc1OC)C(=NCCC(=O)O)NC(C)(C)C2 was read as M1 antagonist inactive, FXIIa mix inh inactive, D1 allo mod inactive, M1 agonist inactive and FXIa mix inh inactive.
For Cc1ccsc1/C=c1\sc2ncnn2c1=O the results were M1 antagonist inactive, FXIIa mix inh inactive, D1 allo mod inactive, M1 agonist inactive, FXIa mix inh inactive and DAT uptake mod inactive.
For Cc1ccc(C2CC(c3ccccc3OC(F)F)Nc3ncnn32)cc1 (stereo not given) the results were M1 antagonist 1.3, FXIIa mix inh inactive, D1 allo mod inactive, M1 agonist inactive, FXIa mix inh inactive and DAT uptake mod inactive.
For CN1CCN(C(=O)c2ccc(Cl)c(S(=O)(=O)N3CCCCC3)c2)CC1 the results were M1 antagonist inactive, FXIIa mix inh inactive, D1 allo mod inactive, M1 agonist inactive, FXIa mix inh inactive and DAT uptake mod inactive.
`CSc1cc(-c2ccc(Cl)cc2)c(C(=O)NN)s1` gave DAT uptake mod 3.2.
`Cn1c(=O)cc(N2CCN(C(=O)c3ccco3)CC2)[nH]c1=O` gave DAT uptake mod inactive.
Screening Cc1cc(-c2cc(N)n(-c3ccccc3)n2)c(C)n1C1CCCC1 returned M1 antagonist inactive, FXIIa mix inh inactive, D1 allo mod inactive, M1 agonist inactive, FXIa mix inh inactive and DAT uptake mod 2.1.
For Cc1nn(Cc2ccc(F)cc2)c(C)c1NC(=O)c1cnn2c1NC(c1cccs1)CC2C(F)(F)F (stereo not given) the results were DAT uptake mod 2.92.
Screening CCOc1ccccc1N1CSC2=C(C#N)C(c3c(OC)ccc4ccccc34)CC(=O)N2C1 (stereo not given) returned M1 antagonist inactive, FXIIa mix inh inactive, D1 allo mod inactive, M1 agonist inactive, FXIa mix inh inactive and DAT uptake mod inactive.
Screening COc1cccc(C(=O)Nc2ccc(NC(=O)C(C)(C)C)cn2)c1 returned M1 antagonist inactive, FXIIa mix inh inactive, D1 allo mod -6.3, M1 agonist inactive, FXIa mix inh inactive and DAT uptake mod inactive.
`CN1/C(=C/C2CC(=O)N(c3ccc([N+](=O)[O-])cc3)C2=O)C(C)(C)c2ccccc21` (stereo not given) gave DAT uptake mod 2.9.
For COC(=O)c1sc2ccccc2c1-n1cccc1C(=O)C(=O)Nc1ccc(OC)cc1 the results were DAT uptake mod inactive.
Screening CCn1c(=O)cc(SCC(=O)NCCCN2CCN(c3ccc(F)cc3)CC2)c2ccccc21 returned M1 antagonist inactive, FXIIa mix inh inactive, D1 allo mod -3.7, M1 agonist inactive, FXIa mix inh inactive and DAT uptake mod inactive.
`CCC(C)C(NC(=O)c1ccccc1NC(=O)c1ccc(OC)cc1)C(=O)NCc1ccco1` (stereo not given) gave M1 antagonist inactive, FXIIa mix inh inactive, D1 allo mod -4.7, M1 agonist inactive, FXIa mix inh inactive and DAT uptake mod inactive.
`N#CCSc1nc2ccccc2c(=O)n1CCC(=O)NCCc1ccccc1` gave M1 antagonist inactive, FXIIa mix inh inactive, D1 allo mod inactive, M1 agonist inactive, FXIa mix inh inactive and DAT uptake mod inactive.
Screening CCN(CC(=O)NCc1ccc(F)cc1)C(=O)C1CCN(C(=O)Nc2ccccc2)CC1 returned M1 antagonist inactive, FXIIa mix inh inactive, D1 allo mod inactive, M1 agonist inactive, FXIa mix inh inactive and DAT uptake mod inactive.

From PubChem BioAssay
